DUX4 txn inh = inhibitors of DUX4-driven ZSCAN4 reporter expression, primary screen, 293T cells, Gaussia and Italica luciferase; 293T-iDUX4 ZSCAN4-Gaussia luciferase reporter, 24 h; stronger effect = lower value; activity change, negative = inhibition, % (test concentration not listed); actives 0.8% (n = 37,000); AID 1224904, 2016;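 active means mean inhibition of at least 10% in the main channel, exceeding the control channel by a set limit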;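 further: 0% = median of neutral control wells and -100% = median of positive control wells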
* marks the source's active call; other numbers are inactive results; ! = a repeat was not active. This excerpt belongs to a sample that is enriched for hits.

Screening CCN1Cc2cc(C(=O)NCCN3CCCC3)nc(-c3cccc(C4=CCCC4)c3)c2[C@H]1CCO returned DUX4 txn inh 2.6.
Screening C[C@H]1CN([C@@H](C)CO)C(=O)c2ccccc2-c2ccccc2CO[C@@H]1CN(C)S(=O)(=O)c1ccsc1 returned DUX4 txn inh -1.1.
`Cc1ccccc1S(=O)(=O)N(C)C[C@H]1OCc2ccccc2-c2c(n(C)c3ccccc23)C(=O)N([C@H](C)CO)C[C@@H]1C` gave DUX4 txn inh -35.3*.
For CN(C)C(=O)c1ccc(-c2ccc3c(c2)[C@H]2[C@H](CCN2C(=O)C2CCOCC2)[C@@H](CO)N3C)cc1 the results were DUX4 txn inh 10.1.
C(=C\c1ccc(C2[C@H]3CNC[C@@H]2N3Cc2cncnc2)cc1)/c1ccccc1 (stereo partly specified) was read as DUX4 txn inh 4.4.
Screening O=C(C[C@H]1C[C@@H]2c3cc(NC(=O)c4cccnc4)ccc3O[C@@H]2[C@@H](CO)O1)NCCc1ccccc1 returned DUX4 txn inh 3.4.
For Cc1ccc(-c2ccccc2[C@H]2[C@@H](C#N)N(C(=O)NC3CCCC3)[C@H]2CO)cc1 the results were DUX4 txn inh -7.8.
`COc1cccc(S(=O)(=O)N2C[C@@H]3N[C@H](C2)C3c2ccc(-c3ccccc3F)cc2)c1` (stereo partly specified) gave DUX4 txn inh -68.6*!.
For CN(C)C(=O)c1cccc(-c2ccc(C3[C@H]4CNC[C@@H]3N4Cc3ccc4c(c3)OCO4)cc2)c1 (stereo partly specified) the results were DUX4 txn inh 7.8.
`Cc1cccc(S(=O)(=O)N2C[C@@H]3N[C@H](C2)C3c2ccc(-c3cncnc3)cc2)c1` (stereo partly specified) gave DUX4 txn inh -4.1.
Screening COCC(=O)Nc1ccc2c(c1)C(=O)N(C)[C@H]1CC[C@H](CC(=O)Nc3cn(C)nc3C)O[C@@H]1CO2 returned DUX4 txn inh -4.0.
For c1cncc(-c2ccc(C3[C@@H]4CN(Cc5ccc6c(c5)OCO6)C[C@H]3N4)cc2)c1 (stereo partly specified) the results were DUX4 txn inh -34.0*!.
Cc1cccc(S(=O)(=O)N2C[C@@H]3N[C@H](C2)C3c2ccc(-c3ccccc3C)cc2)c1 (stereo partly specified) was read as DUX4 txn inh -72.6*!.
`C[C@@H]1CN([C@H](C)CO)C(=O)c2c(c3ccccc3n2C)-c2ccccc2CO[C@H]1CN(C)C(=O)c1cc(Cl)cc(Cl)c1` gave DUX4 txn inh -40.9*.
CC(C)CC#Cc1ccc([C@@H]2[C@@H](CO)N3C(=O)CN(C(=O)NC(C)C)C[C@H]23)cc1 was read as DUX4 txn inh 0.9.
Screening COCC(=O)N1CC[C@@H]2[C@@H](CO)Nc3ccc(C#Cc4ccc(F)cc4)cc3[C@@H]21 returned DUX4 txn inh 14.8.
C/C=C/c1ccc(C2[C@H]3CNC[C@@H]2N3Cc2ccc3c(c2)OCO3)cc1 (stereo partly specified) was read as DUX4 txn inh 8.5.
`CCC(=O)N1CC[C@H]2[C@H](CO)Nc3ccc(C#Cc4cccc(OC)c4)cc3[C@H]21` gave DUX4 txn inh 20.7.
Screening COCC(=O)N1CC[C@@H]2[C@H]1c1cc(C#Cc3ccc(OC)cc3)ccc1N[C@@H]2CO returned DUX4 txn inh -18.1*.
`CN(C)CC(=O)N1[C@@H](CO)[C@H](c2ccccc2)C12CN(C(=O)C1CCCC1)C2` gave DUX4 txn inh 9.0.
COc1cccc(S(=O)(=O)N2CCCCN3[C@@H](CO)[C@H](c4ccc(-c5cccnc5)cc4)[C@@H]3C2)c1 was read as DUX4 txn inh -3.8.
For COc1ccccc1CN1[C@H](CO)[C@@H](c2ccccc2)C12CN(C(C)=O)C2 the results were DUX4 txn inh 3.8.
`O=C(C[C@@H]1C[C@H]2c3cc(NC(=O)Nc4ccccc4F)ccc3O[C@H]2[C@@H](CO)O1)NCc1ccc2c(c1)OCO2` gave DUX4 txn inh -2.3.
Screening O=C(CN1CCOCC1)N1CC[C@H]2[C@H](CO)Nc3ccc(-c4ccccc4)cc3[C@H]21 returned DUX4 txn inh 24.0.
For c1cncc(CN2C[C@@H]3N[C@H](C2)C3c2ccc(-c3cccnc3)cc2)c1 (stereo partly specified) the results were DUX4 txn inh -2.7.
CS(=O)(=O)N1[C@@H]2c3ccc(C4=CCCC4)c(=O)n3C[C@@H]2[C@@H](CO)[C@@H]1C(=O)NCCc1ccncc1 was read as DUX4 txn inh -1.1.
C[C@@H]1CN([C@H](C)CO)C(=O)c2cc(N(C)C)ccc2O[C@@H](C)CCCCO[C@H]1CN(C)Cc1ccc(C(=O)Nc2ccccc2N)cc1 was read as DUX4 txn inh -2.8.
C[C@H]1CC=CC[C@H](c2ccc3c(c2)OCO3)NC(=O)[C@@H](Cc2ccccc2)N(C)C(=O)c2ccccc2O1 (mixture of isomers) was read as DUX4 txn inh -0.5.
For COCC(=O)N1CC[C@H]2[C@H](CO)Nc3ccc(-c4ccc(C#N)cc4)cc3[C@H]21 the results were DUX4 txn inh 2.8.
`COc1ccccc1C#Cc1ccc2c(c1)[C@H]1[C@H](CCN1C(=O)CN1CCOCC1)[C@@H](CO)N2` gave DUX4 txn inh 1.6.
Screening COc1ccc2c3c(n(C)c2c1)[C@@H](CO)NCC31CN(S(=O)(=O)c2cccc(F)c2)C1 returned DUX4 txn inh -0.7.
Screening CN(C)C(=O)c1ccc(-c2ccc(C3[C@@H]4CN(Cc5ccc6c(c5)OCO6)C[C@H]3N4)cc2)cc1 (stereo partly specified) returned DUX4 txn inh -29.7*!.
Screening COCC(=O)N1CCCCN2[C@H](CO)[C@H](c3ccc(C#Cc4cccnc4)cc3)[C@@H]2C1 returned DUX4 txn inh 3.3.
`COc1cccc(-c2ccc(C3[C@@H]4CN(S(=O)(=O)Cc5ccccc5)C[C@H]3N4)cc2)c1` (stereo partly specified) gave DUX4 txn inh -21.8*.
Screening COC(=O)C[C@@H]1CC[C@@H]2[C@H](COc3ccc(NS(=O)(=O)c4ccccc4Cl)cc3C(=O)N2C)O1 returned DUX4 txn inh -4.4.
For CO[C@H]1CN(C)C(=O)c2ccc(NC(=O)Nc3ccccc3F)cc2OC[C@@H](C)N(C(C)=O)C[C@@H]1C the results were DUX4 txn inh 2.6.
N#Cc1cccc(-c2ccc(C3[C@@H]4CN(Cc5cocn5)C[C@H]3N4)cc2)c1 (stereo partly specified) was read as DUX4 txn inh 5.1.
Screening COc1cccc(-c2ccc(C3[C@@H]4CN(S(=O)(=O)c5ccccc5F)C[C@H]3N4)cc2)c1 (stereo partly specified) returned DUX4 txn inh -6.9.
Screening C[C@@H]1CN([C@@H](C)CO)C(=O)c2c(c3ccccc3n2C)-c2ccccc2CO[C@@H]1CN(C)S(=O)(=O)c1cccc(C#N)c1 returned DUX4 txn inh -24.5*.
C/C=C/c1ccc(C2[C@@H]3CN(Cc4ccc5c(c4)OCO5)C[C@H]2N3)cc1 (stereo partly specified) was read as DUX4 txn inh -9.8.
Screening O=C(c1ccncc1)N1CC2(C1)[C@H](c1ccccc1)[C@H](CO)N2CC1CCCC1 returned DUX4 txn inh -5.3.
COCC(=O)N1CC2(C1)[C@@H](c1ccccc1)[C@H](CO)N2C(=O)c1ccncc1 was read as DUX4 txn inh 9.7.
O=C(C[C@@H]1C[C@H]2c3cc(NC(=O)CC4CC4)ccc3O[C@H]2[C@@H](CO)O1)NCc1cc(F)ccc1F was read as DUX4 txn inh 6.8.
O=C(c1ccncc1)N1CC2(C1)[C@H](c1ccccc1)[C@H](CO)N2CC1CC1 was read as DUX4 txn inh 11.7.
